Experimental findings from ChEMBL document CHEMBL3988442, “University of Dundee, Small-Polar-MMV Screening Library” (2021) are described below.

The assay deals with Trypanosoma brucei. The assay is described as follows: Trypanosoma brucei 72 hour study. The class given is functional, organism-based. The arrangement: scale not given: in the data most compounds retested in dose-response had high values.

Each structure is given as a SMILES string. The campaign covered roughly 66,000 compounds. About 960 (1.5%) showed an effect of 50% or more. What follows is part of a selection rich in strong results, with near analogues and random picks from the rest.

As for `O=C(Nc1ccncc1)N(CCO)Cc1ccsc1`, under “30.3 µM, […]”, the “Percent Effect” value was determined as 7.021%. Turning to `Cc1nsc(C(=O)NCCCc2ccccc2)n1`, the “Percent Effect” value (30 µM, 30.03 µM) is listed as -6.915%.

For `COCCOc1ccccc1CNCC1COC2(CCCC2)O1` (stereo not drawn), where the note is “30 µM, 30.03 µM”, the “Percent Effect” value came to 102%. Same read-out and setting: as for `CO[C@H]1CN(C(C)C)C[C@@H]1NC(=O)Nc1cccc(SC)c1`, the figure is -47.34%; as for `CC(C)C1CN(S(C)(=O)=O)CCCN1Cc1ccc(F)cc1` (stereo not drawn), -25.6%; as for `O=C(NCc1ccco1)[C@@H]1CCO[C@@H]2CCN(CC3CC3)C[C@@H]21.O=C(O)C(F)(F)F`, -21.92%. For `Cc1nc(CN2CCCC(NCc3ccsc3)C2)no1` (stereo not drawn), the “Percent Effect” value (30 µM, 30.03 µM) is -22.48%. For the compound `Cc1nc(CNC2CCN(Cc3ccccc3)C2)sc1C` (stereo not drawn), where the note is “30.3 µM, […]”, the “Percent Effect” value came out at 100.1%.

With `Cc1nc(CN2CCCC(NCc3ccc(Cl)s3)C2)no1` (stereo not drawn), the “Percent Effect” value is reported as -4.21% (30.3 µM, […]) and -21.78% (10 mM, 10 mM as filed; unlikely as a test dose). The like results for `Cc1nc(CN2CCCC(NCc3csc(C(C)(C)C)n3)C2)no1` (stereo not drawn) were, in that order, 71.04% and -25.98%. For the compound `CCc1csc(CNC2CCN(Cc3ccccc3)C2)n1` (stereo not drawn), the “Percent Effect” value (30.3 µM, […]) was -9.701%.

In the case of `Cc1nc(CCNC2CCN(Cc3ccccc3)C2)sc1C` (stereo not drawn), the “Percent Effect” value (30.3 µM, […]) is on record as -17.04%. Consider `Cc1nc(CN2CCCC(NCc3cccc4ccccc34)C2)no1` (stereo not drawn), for which the “Percent Effect” value reads like this: (30.3 µM, […]) -31.57%; (10 mM, 10 mM as filed; unlikely as a test dose) -42.23%.

With `Cc1nc(CN2CCCC(NCc3nc4ccccc4s3)C2)no1` (stereo not drawn), the “Percent Effect” value by setting is: (30.3 µM, […]) 74.19%; (10 mM, 10 mM as filed; unlikely as a test dose) 66.41%. Turning to `Cc1nc(CN2CCCC(NCc3cnc(C(C)(C)C)s3)C2)no1` (stereo not drawn), the “Percent Effect” value (30.3 µM, […]) is listed as -11.81%. `Nc1cc(N2CCCC(CO)(Cc3ccccc3F)C2)nc(N)n1` (stereo not drawn): where the note is “30 µM, 30.03 µM”, the “Percent Effect” value is listed as 15.39%.

As to `CCn1nc2c(cc1=O)CN(Cc1coc(-c3ccccc3)n1)CC2`, the “Percent Effect” value (30.3 µM, […]) was determined as 3.49%. As for `CCOCC(=O)N1CCC2(CC1)COCCN2CCN(C)C.O=C(O)C(F)(F)F.O=C(O)C(F)(F)F`, the “Percent Effect” value (30.3 µM, […]) was -7.88%. Take `CCCNC(c1ccc(F)cc1)c1cccnc1.Cl.Cl` (stereo not drawn): the “Percent Effect” value (30 µM, 30.03 µM) is on record as -17.83%.

For the compound `CN(C)C(=O)c1ccc(C2CCCNC2)nc1.Cl.Cl` (stereo not drawn), the “Percent Effect” value (30.3 µM, […]) is -34.47%. Same read-out and setting: as for `Cl.c1nc(CCC2CCCN2)cc(N2CCCCCC2)n1` (stereo not drawn), the figure is -0.6472%.

For `COc1ncccc1NC(=O)NCC1CCS(=O)(=O)C1` (stereo not drawn), under “30 µM, 30.03 µM”, the “Percent Effect” value is 51.37%. `COc1ncccc1NC(=O)NCC1CC1`: where the note is “30.3 µM, […]”, the “Percent Effect” value was 14.51%.

As for `CCN1CCC(CNC(=O)Nc2cccnc2OC)CC1`, the “Percent Effect” value (30.3 µM, […]) stood at 3.244%. Turning to `CCOc1ccc(C(=O)N2CCCC(n3nc(C)nc3C)C2)cc1` (stereo not drawn), the “Percent Effect” value (10 µM) is on record as -77.91%. With `Cc1nnc(N2CCCC3(CN(c4ccccn4)CCO3)C2)o1.O=C(O)C(F)(F)F` (stereo not drawn), the “Percent Effect” value (30.3 µM, […]) was found to be 1.863%.

Take `Cc1cc(NCc2cc(C)oc2C(F)(F)F)n2nc(C)cc2n1`: for the setting “30 µM, 30.03 µM”, the “Percent Effect” value is recorded as 27.35%. On the same count and under the same terms, as for `COc1ccccc1C1(CNc2ccnc(C(=O)N(C)C)c2)CC1`, the figure is 98.99%.

In the case of `COc1ccccc1C1(CNc2cc(C(=O)N(C)C)ccn2)CC1`, the “Percent Effect” value (30 µM, 30.03 µM) is recorded as -21.75%. Still for that read-out and setting: the figure for `COc1ccccc1C1(CNc2ccc(C(=O)N(C)C)cn2)CC1` is -17.01%. In the case of `CSCC[C@@H](CO)Nc1ccc(-c2nc(-c3ccccc3F)no2)cn1`, the “Percent Effect” value (30.3 µM, […]) is -25.91%. `COCCNC(=O)c1nc(-c2ccc3cc[nH]c3c2)no1`: where the note is “30 µM, 30.03 µM”, the “Percent Effect” value came to -23.6%. As to `COc1cccc(CNC2CCc3ccc(C)cc32)n1` (stereo not drawn), the “Percent Effect” value (30 µM, 30.03 µM) is recorded as 102.5%. As to `COc1cc2c(cc1CNC(Cc1cccs1)c1nccs1)OCO2.Cl` (stereo not drawn), where the note is “30.3 µM, […]”, the “Percent Effect” value was -17.08%. The same measure, in the same setting: the figure for `Cc1cnc(N2CCc3c(CN(C)Cc4ccco4)cncc3C2)nc1` is 5.943%; for `CN1CCO[C@@H]2CN(C(=O)Cc3cccs3)CC[C@@H]2C1.O=C(O)C(F)(F)F` it is -41.5%. `COc1cccc(C(=O)N2C[C@H]3CC[C@@H]2CN(Cc2cscn2)C3)c1`: where the note is “30 µM, 30.03 µM”, the “Percent Effect” value amounted to -1.998%. For `COCCOc1ccc(C(=O)N2CCCC(n3cncn3)C2)cn1` (stereo not drawn), the “Percent Effect” value (30.3 µM, […]) was -14.96%. As to `CC1CCN(S(=O)(=O)c2cccnc2)c2ccccc2S1` (stereo not drawn), the “Percent Effect” value (30 µM, 30.03 µM) worked out at 80.08%. The same measure, in the same setting: the figure for `Cc1noc(C)c1CN1CC[C@@H](OCC2CC2)[C@@H](Cc2ccccc2)C1.O=C(O)C(F)(F)F` is 12.8%.

With `Cc1c[nH]nc1C1CCN(C(=O)Cn2cccn2)C1` (stereo not drawn), the “Percent Effect” value (30.3 µM, […]) is listed as -30.39%. Still for that read-out and setting: as for `Cc1ccc(C(=O)N2C[C@@H]3CN(c4ncccn4)C[C@@H]3C2)cc1`, the figure is -8.111%.

Consider `Cc1ccsc1C(=O)N1CCC2(CC(C(=O)N(C)C(C)C)=NO2)C1` (stereo not drawn), for which the “Percent Effect” value (30 µM, 30.03 µM) was -54.71%. Same read-out and setting: the figure for `COCCCNC(=O)NCc1cccn1Cc1ccccc1C` is -24.61%.

Turning to `O=C(O)C1CN(c2cncc(Cc3ccccc3F)n2)C1`, under “30.3 µM, […]”, the “Percent Effect” value is reported as -23.43%. Same read-out and setting: the figure for `Fc1cccc(-c2nccnc2C2CCCNC2)c1` (stereo not drawn) is -21.91%; for `O=C(N1CCOCC1CO)C1(c2cccs2)CCCC1` (stereo not drawn) it is -27.69%.

With `CC1(C)CC(N(Cc2cccnc2)Cc2cccc(F)c2)CC(C)(C)N1.O=C(O)CC(O)(CC(=O)O)C(=O)O`, the “Percent Effect” value (30.3 µM, […]) came to 92.81%. On the same count and under the same terms, the figure for `CS(=O)(=O)N1CC2(CCN(C(=O)c3ccncc3)CC2)c2ccccc21.O=C(O)C(F)(F)F` is -14.55%. For `Cc1cccc(OCc2nnc(SCC3CCCN(C)C3)o2)c1` (stereo not drawn), the “Percent Effect” value (30.3 µM, […]) was -11.54%. Same read-out and setting: as for `COc1cc(C(=O)NC(C)c2cccs2)cc2c1OCCO2` (stereo not drawn), the figure is 6.204%; as for `Nc1cc(-c2c[nH]nc2C2CCCCN2C(=O)C2CCCC2)ccn1` (stereo not drawn), 11.59%; as for `COc1cccc(CN2CCCCC2c2n[nH]cc2-c2cc(C)no2)c1.Cl` (stereo not drawn), 52.03%. On to `c1cc(-c2n[nH]c(CNc3nnc(C4CC4)o3)n2)ccn1`, for which, where the note is “30.3 µM, […]”, the “Percent Effect” value amounted to 0.7676%. The same measure, in the same setting: the figure for `CCN1CCn2c(C)cnc2C12CCN(C(=O)NC)CC2.O=C(O)C(F)(F)F` is -20.19%.

For the compound `CC(C)c1ncc(-c2cc(C3CCC3)nc(N)c2C#N)cn1`, where the note is “30 µM, 30.03 µM”, the “Percent Effect” value is on record as 17.32%.

Consider `CN(C)S(=O)(=O)N1CCC(c2n[nH]cc2-c2ccnc(N)c2)C1` (stereo not drawn), for which, under “30.3 µM, […]”, the “Percent Effect” value was -8.179%.

Consider `CNc1oc(-c2ccc(S(=O)(=O)N(C)C)o2)nc1C#N`, for which the “Percent Effect” value (30 µM, 30.03 µM) was found to be -28.85%. On to `Cc1ccc(C)c(-n2cc(CN3CC[C@@H](O)C3)c(-c3ccccc3)n2)c1`, for which the “Percent Effect” value (30.3 µM, […]) is on record as 100.3%. On the same count and under the same terms, as for `Cl.O=S(=O)(N1CCCC1)N1CC[C@H](c2ccccc2)[C@H]2NCCCC[C@H]21`, the figure is -20.77%. Regarding `Fc1ccc(CN2CCC3(CCCN(c4nncs4)C3)C2)cc1.O=C(O)C(F)(F)F` (stereo not drawn), the “Percent Effect” value (30.3 µM, […]) is on record as -195.3%.

As for `O=C1NCC2(CCCN(Cc3ccc(F)cc3)C2)Oc2ccccc21` (stereo not drawn), the “Percent Effect” value (30.3 µM, […]) is 13.09%. For the compound `COc1cccc(-c2nc(C)c(C(=O)NCCC(=O)O)s2)c1`, the “Percent Effect” value (30 µM, 30.03 µM) was -31.35%. For the compound `CC(C)n1ccnc1C1CCCN(c2ccccn2)C1` (stereo not drawn), under “30 µM, 30.03 µM”, the “Percent Effect” value was 54.17%.
